Experimental data reported in PubChem BioAssay (NCATS).
Inconclusive results are not listed. Entries that show only a call come without a potency. Active and inactive are the calls of the source. The call rests on the fitted dose curve; in most records, active means well fitted inhibition curve with a large enough effect; inconclusive means small, poorly fitted or top-dose-only effect; inactive means no such curve, though single readings can be large or run the other way.

Assays:
[1] = tested on: Zika virus NS2B-NS3 protease (unlinked complex); assay: Primary screen GU Rhodamine qHTS for Zika virus inhibitors: Unlinked NS2B-NS3 protease assay (AID 1347159); further: nearly all actives have a fitted effect of over 60% in size
Procedure, shortened: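 Compounds, tested up to 114 microM, were incubated for 15 minutes with 25 nM unlinked NS2B-NS3 protease at pH 8.0. Cleavage of 1.5 microM Rhodamine110 substrate was then followed by fluorescence for 15 minutes.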

[2] = tested on: Zika virus NS2B-NS3 protease (linked construct); assay: Primary screen NINDS Rhodamine qHTS for Zika virus inhibitors (AID 1347160); further: nearly all actives have a fitted effect of over 55% in size
Procedure, shortened: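 Percent inhibition, normalized to uninhibited and enzyme-free controls, is fitted to a 4-parameter Hill equation. Fluorescence change comes from a 15-min cleavage of 1.5 microM bis-peptide Rhodamine110 substrate by 25 nM linked NS2B-NS3 at room temperature.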

Compound	Potency [1]	Potency [2]
CC(=O)CC(=O)Nc1ccc(Cl)c(C(F)(F)F)c1	inactive	inactive
NC(=O)c1nc(Nc2ccccc2)sc1NC(=O)C1CCCCC1	inactive	inactive
COc1cc(F)c(F)c(Nc2ccc(I)cc2F)c1NS(=O)(=O)C1(CC(O)CO)CC1 (stereo not drawn)	inactive	inactive
COc1cc2c(Nc3cc(F)c(Cl)c(Cl)c3)ncnc2cc1OCC1CCCN(C)CCC1	inactive	inactive
C=C1CC[C@@H]2[C@](C)(CO)[C@H](O)CC[C@@]2(C)[C@@H]1CC(O)C1=CCOC1=O (stereo partly drawn)	inactive	inactive
Cc1ccc(-c2ncc[nH]2)cc1NC(=O)c1ccc(OCc2ccccn2)cc1	inactive	inactive
CC(=O)OC1CC(O)(C(C)C)C2C(OC(=O)c3ccc(O)cc3)C=C(C)C(=O)CC12C (stereo not drawn)	inactive	inactive
CC(C)S(=O)(=O)NC[C@H](C)c1ccc(-c2ccc(CCNS(C)(=O)=O)cc2)cc1	inactive	inactive
CC(=O)Nc1cccc(-c2csc(Nc3cc(C)ccn3)n2)c1	inactive	inactive
CCn1c(N)c(C(=O)NC)c(=O)c2ccc(C#CC(C)(O)COC)nc21 (stereo not drawn)	inactive	inactive
C/C=C(/C=C(C)/C=C/C=C/C=C(\C)C(=O)C12OC1C(O)(CCO)NC2=O)C(=O)OC (stereo not drawn)	inactive	inactive
C=C1CC[C@@H]2[C@](C)(CO)[C@H](O)CC[C@@]2(C)[C@@H]1C/C=C1/C(=O)OCC1OC(=O)/C(=C/CO)C(O)C[C@@H]1C(=C)CC[C@@H]2[C@](C)(CO)[C@H](O)CC[C@]21C (stereo partly drawn)	inactive	inactive
CC(C)(Cc1nc(-c2ccc(O)cn2)no1)C(=O)NC1=C(C(=O)O)CCCC1	inactive	inactive
O=C(Nc1ccc2[nH]nc(-c3ccncc3)c2c1)[C@@H]1CCN(CC(=O)N2CCN(c3ccc(-c4ncccn4)cc3)CC2)C1	inactive	inactive
CN(C)C(CCOc1cccc2ccccc12)c1ccccc1 (stereo not drawn)	inactive	inactive
Cn1nc(C(C)(C)C)cc1C(=O)N[C@@H](Cc1cccc(Cl)c1)C(=O)NCC#N	inactive	inactive
CC1(C)CN(C(=O)c2ccc(-c3cccc4nc(NC(=O)C5CC5)nn34)cc2)C1	inactive	inactive
NC(N)=NC(=O)c1cnn(-c2cccc3ncccc23)c1C1CC1	inactive	inactive
Cc1ccc(C)c(NS(=O)(=O)c2cc(C(=O)Nc3ccccc3-c3ccccc3)ccc2C)c1	inactive	inactive
CCCC(CCC)C(=O)NCc1ccc2c(cnn2-c2ccccc2OC)c1	inactive	inactive
O=C(/C=C/c1ccccc1O)O[C@@H]1O[C@H](CO)[C@@H](O)[C@H](O)[C@H]1O	inactive	inactive
Cc1[nH]c2ccc(F)cc2c1-c1nc2c3cccnc3c3ncccc3c2[nH]1	inactive	inactive
COC1CCN(C(=O)c2cc(Cc3n[nH]c(=O)c4ccccc34)ccc2F)CC1	inactive	inactive
COc1ccncc1C(=O)NC(=O)Nc1ccc(-c2ccccc2)c(C(F)(F)F)c1	inactive	inactive
Cn1ncnc1[C@H]1c2n[nH]c(=O)c3cc(F)cc(c23)N[C@@H]1c1ccc(F)cc1	inactive	inactive
O=c1ccc2ccc(OCCCCN3CCN(c4cccc5sccc45)CC3)cc2[nH]1	inactive	inactive
COc1cc(N(C)CCN(C)C)c(N)cc1Nc1nccc(-c2cn(C)c3ccccc23)n1	inactive	inactive

Compound	Potency [1]	Potency [2]
O=C(C1CCCCC1)N(CCN1CCN(c2ccccc2O)CC1)c1ccccn1	inactive	inactive
COC1CC/C=C(\C)C(=O)Nc2cc(O)cc(c2)CC(C)CC(OC)C(O)C(C)/C=C(\C)C1OC(N)=O (stereo not drawn)	inactive	inactive
COc1c(F)cccc1C(=O)N1C[C@@H](C)CC[C@H]1CNc1ccc(Br)cn1	inactive	inactive
Cc1ccc(-c2ncccn2)c(C(=O)N2C[C@H](COc3ccc(F)cn3)CC[C@H]2C)c1	inactive	inactive
CC(=O)OC1C(O)CC2(C)C(CCC3(C)C2CC=C2C4C5(CCC(CO[C@@H]6O[C@H](CO)[C@@H](O)[C@H](O)[C@H]6O)(OC5=O)C4(C)O)C(O)CC23C)C1(C)C (stereo partly drawn)	inactive	inactive
CC(C)(C[C@@](O)(Cc1cc2ccncc2[nH]1)C(F)(F)F)c1cc(F)ccc1O	inactive	inactive
Cc1nnc(-c2ccc(-c3ccc(C(=O)Nc4ccc(O)c(N5CCN(C)CC5)c4)cc3)c(C)c2)o1	inactive	inactive
Fc1ccc(-c2nc(-c3ccccc3F)[nH]c2-c2ccncc2)cc1	inactive	inactive
Cc1c(NC(=O)OCC2COCCN2)cn2ncnc(Nc3ccc4c(cnn4Cc4cccc(F)c4)c3)c12 (stereo not drawn)	inactive	inactive
COc1cc2nc(N3CCN(C(=O)COc4c(OC)cccc4C(C)C)CC3)nc(N)c2cc1OC	inactive	inactive
O=C(N[C@H]1CCC[C@H](CO)C1)C1CCN(c2nc3cc(Cl)c(-c4ccc(Cl)cc4)cc3o2)CC1	inactive	inactive
CC(C)CCNc1ncccc1C(=O)N1CCN(Cc2ccccc2)CC1	inactive	inactive
Clc1cccc(COc2cncc(N3CCNCC3)n2)c1	inactive	inactive
Cn1c(CO)c(-c2ccccc2)c2cc([N+](=O)[O-])ccc21	inactive	inactive
Cc1ccc(C(=O)Nc2ccc(CN3CCN(C)CC3)c(C(F)(F)F)c2)cc1C#Cc1cnc2[nH]ncc2c1	inactive	inactive
O=[N+]([O-])c1cn2c(n1)OC[C@@H](OCc1ccc(-c3ccc(OC(F)(F)F)cc3)nc1)C2	inactive	inactive
Fc1ccc(N2CCCCC2)c(NC(=S)c2ccncc2)c1	inactive	inactive
CCOC(=O)C1=Cc2ccc(C(F)(F)C(F)(F)F)cc2N=C(N)C1	inactive	inactive
C=C1C(=O)O[C@@H]2C[C@]3(C)[C@@H](CCC(C)O)[C@@H]3C[C@H]12 (stereo partly drawn)	inactive	inactive
CC1CCCC(O)CC(=O)c2c(O)cc(O)cc2CC(=O)O1 (stereo not drawn)	inactive	inactive
CCN(CC)CCCS(=O)(=O)N[C@H](CCc1ccccc1)c1nc(Cc2ccc(Br)cc2)no1	inactive	inactive
CNC(=O)c1cc(Oc2ccc(NC(=O)c3cccc(C(F)(F)F)c3)cc2)ccn1	inactive	inactive
CC(C)(C)c1ccc(-c2nc3c(N4CCN(Cc5ccc6nccnc6c5)CC4)cccc3[nH]2)cc1	inactive	inactive
COc1ccc(C(=O)Nc2c(Cl)cncc2Cl)cc1OC1CCCC1	inactive	inactive
C=C1C(=O)O[C@@H]2C=C(COC(C)=O)CC/C=C(\CO)CC[C@@H]12	inactive	inactive
COc1cc(N2CCOCC2)ccc1NC(=O)c1csc(-c2cccnc2)n1	inactive	inactive
C=C1C(=O)OC2/C=C(\COC(C)=O)CC/C=C(\C=O)CC(OC(=O)CC(C)C)C12 (stereo not drawn)	inactive	inactive

Compound	Potency [1]	Potency [2]
CC[N+]1(C/C2=C/CCCCCC2)CCC(NC(=O)C2c3cc(Cl)ccc3Oc3ccc(Cl)cc32)CC1 (stereo not drawn)	inactive	inactive
CN(C)C(=O)C(=O)c1cn(C)c2cc(Cl)c(C(=O)N3CCC(Cc4ccc(F)cc4)CC3)cc12	inactive	inactive
Cn1ncc2cc(-c3cnc(N)c(Cl)c3N3CCC4(CCNC4=O)CC3)ccc21	inactive	inactive
COc1ccc(NC(=O)c2ccc(-c3ccc(-c4nnc(C)o4)cc3C)cc2)cc1N1CCN(C)CC1	inactive	inactive
COc1cc(/C=C/C(=O)NCCn2c(C(F)(F)F)cc3ccccc32)cc(OC)c1OC	inactive	inactive
COc1ccc2c(c1)C(C(=O)N(Cc1ccc(N(C)C)cc1)c1ccc(C(C)C)cc1)CCC2 (stereo not drawn)	inactive	inactive
CN(C)CCN(Cc1ccc(-c2ccc(CNCCc3ccccc3)cc2)cc1)C(=O)CCC1CCCC1	inactive	inactive
CN(C)CCCn1cc(C2=C(c3c[nH]c4ccccc34)C(=O)NC2=O)c2ccccc21	inactive	inactive
O=C(NCCCCCCCCNC(=O)C(Cl)Cl)C(Cl)Cl	inactive	inactive
CN(CC1COCCO1)S(=O)(=O)Nc1ccc2ccc3ncc(-c4cnn(C)c4)cc3c(=O)c2c1 (stereo not drawn)	inactive	inactive
Cc1cccc(-c2[nH]ncc2-c2ccnc3ccccc23)n1	inactive	inactive
COc1ccc(S(=O)(=O)N2CCC[C@H]2C(=O)Nc2cc(C)cc(C)c2)cc1	inactive	inactive
CCN(CCNC(=O)Nc1ccccc1Br)c1cccc(C)c1	inactive	inactive
C/C=C(\C)C(=O)O[C@H]1C=CC(=O)O[C@H]1/C=C/[C@@H](O)[C@H](C)O	inactive	inactive
O=C(OC1CN2CCC1CC2)N1CCc2ccccc2C1c1ccccc1 (stereo not drawn)	inactive	inactive
COc1cc2c(cc1OC)CN(C(=O)/C=C/c1c(-c3ccccc3)n(C)c3ncccc13)CC2	inactive	inactive
C#CCNCc1cc2cc(OCc3ccccc3)ccc2[nH]1	inactive	inactive
COc1ccc(OC)c(-c2ccc(NC(=O)c3ccncc3F)cc2)c1	inactive	inactive
Cc1cc(N2CCOCC2)ccc1Nc1nc(NC2CCCCC2)c2[nH]cnc2n1	inactive	inactive
CCCCNc1ncc(C(=O)NCc2ccc(-n3ccnc3)cc2)c(NC2CCC(O)CC2)n1 (stereo not drawn)	inactive	inactive
CC(=O)OC(C)(C)/C=C/C(=O)C(C)(O)C1C(O)CC2(C)C3CC=C(C(C)(C)C(=O)O)C(CC(=O)O)C3(C)C(=O)CC12C (stereo not drawn)	inactive	inactive
CC(=O)O[C@H]1CC2C(COC(=O)CC(C)C)=CO[C@@H](OC(=O)CC(C)C)C2[C@]12CO2 (stereo partly drawn)	inactive	inactive
C=CC(=O)N1CCN(C(=O)CNc2cc(-c3ccccc3Cl)c(Cl)cc2OC)CC1	inactive	inactive
O=S(=O)(N[C@H]1CCCC[C@@H]1N1CCOCC1)c1ccc(Cl)cc1	inactive	inactive
C=CC(=O)N1CCCC(n2nc(-c3ccc(Oc4ccccc4)cc3)c3c(N)ncnc32)C1 (stereo not drawn)	inactive	inactive
